Experimental findings from PMC12864922, “TDP-43 directly inhibits mRNA accumulation in neurites through modulation of mRNA stability” are described below.

In all, about 9,900 sequences were measured (“r (bound/input frequency ratio)”: median about 0.7, highest 2% from about 6.5 on). The list comes from a sample in which the highest values are over-represented; it also holds similar and randomly drawn sequences.

B1: ENSMUSG00000043670.158|Diras1 (ssRNA)
RNA: GGGAGUUCUACAGUCCGACGAUCGCUUCGAUAUCCGCAUGCUACUGCUGAGAUAGAGACCUUGGCACAGUGGCACCUCGACAGCCACCCCGACUGGGGGUUUGGGGUGCUGAGGGUGGGGUGCCCAGCUGAGAGUCUAUCAGCAAAGUCCCUGUGUGCGGUGAUAGGACUAGUGGCUGCUGCCCUAGGGCUCUGACAGAAUCUGAGCCUCUUUGCUGGUCAUGUGUACUCUGGAGACUGUCCCCCAUGUCUGCCCUGAGUUACGGAGCCCCUGUGGUAUCUGCGAGACUGUCCAGGAGACUUGCUCUUGCGGUCGCACUAGUGUGGAAUUCUCGGGUGUCAAGG
B2: ENSMUSG00000022095.20|Fam160b2|21:25;227:231 (ssRNA)
RNA: GGGAGUUCUACAGUCCGACGAUCGCUUCGAUAUCCGCAUGCUAGGUGGGGGAAGAUUCCUGCCACACAACUUCUGCCCACGGGCAGUCUCCUGCCUGGCCAUGCUGCCACUCUGUCCUCCAUGCCGGGGACUUCAGCUGCAGGACACCUCACCUGUUGACCCCACGAGCUGAGGUUUCAAGGAGGUGCUGGCUCCUAAGGCAGUGGUAUUCUUGGAGCCUUUUAGAGGAGCUAGAGGAUGGCCAGUGAGCGCCUAGAUGCUGCCCUGCAACACAUGCGUGACUAUCUCUGCUAUAUUGUGACCCUCUUGCGGUCGCACUAGUGUGGAAUUCUCGGGUGUCAAGG
B3: ENSMUSG00000035202.138|Lars2 (ssRNA)
RNA: GGGAGUUCUACAGUCCGACGAUCGCUUCGAUAUCCGCAUGCUAAUAAAGGAUUUUAAAUUUUUUUACAAGUGAGAACCUAGCAUGUCAAGGUCCUAGGUUCCAUCUCCAACACGAAAAAAGCAAGGCAACUCUACCAAAGAAACUAAUUACAUACUUGUAUUCCCAAUAUGUGAGAAGCUGAGGAAGGAGGAUCAUGAGUUUAAAGCCAUCCUUGGUUACAUGAGACUCUUGUCUCAAAGAACUACCAGGGAUCCUAAUGGACAACAAAGGUUGAAAACCAUUGAAUUAAUAAAUGUUGUGAACUCUUGCGGUCGCACUAGUGUGGAAUUCUCGGGUGUCAAGG
B4: ENSMUSG00000061578.722|Ksr2 (ssRNA)
RNA: GGGAGUUCUACAGUCCGACGAUCGCUUCGAUAUCCGCAUGCUAUCUCUGAAUGUACGUGGGGGACUCCAACAGAUGUUGGGAGAAGACUCAAUAUGAGCAUACGGGGUCAUUGUUCAAUCCUGUAUCAAGACCUUGGAGUUGUCUAAGGCUGUGGGUUUUAAAUACCUGCUGCAGGCCUCCCAUCUCUGGCUCUUUGUUUCCACUCUGGCCCAAGUUUGAGUCUCCAUAUGGGCCCUUCCUGUCCUCAUGCCCUGCCUGUCUUCAUUCCACCCAUCCACCCUCCUAAGGAUUGGUCUUGUUCCCUCUUGCGGUCGCACUAGUGUGGAAUUCUCGGGUGUCAAGG
B5: ENSMUSG00000058297.268|Spock2 (ssRNA)
RNA: GGGAGUUCUACAGUCCGACGAUCGCUUCGAUAUCCGCAUGCUAAUUUGAUGAAGAAUUCCUUACCUGGGCCUCUGAUACCCUUUGGUACGCGUACGUGUGUGUGGCGCGUAUACGUGUGUGUGUGUGUGUGUGUGUGUGUGUGUGUGUGUGUGUGUGAGAGAGAGAGAGAGAGAGAGAGAGAGAGAGAGAGAGAAAGAGAGAGAGAAUGAGAGAGAAUGAGAGAGAGAAUACCCGAGGGCCACCCUGAUGCCCAGGAAGAGUGAGGGCAGCCCCCUGUGUGGUGGAAGAGGCUGGGCAGCUAGCUCUUGCGGUCGCACUAGUGUGGAAUUCUCGGGUGUCAAGG
B6: ENSMUSG00000058297.271|Spock2 (ssRNA)
RNA: GGGAGUUCUACAGUCCGACGAUCGCUUCGAUAUCCGCAUGCUAUACCUGGGCCUCUGAUACCCUUUGGUACGCGUACGUGUGUGUGGCGCGUAUACGUGUGUGUGUGUGUGUGUGUGUGUGUGUGUGUGUGUGUGUGUGAGAGAGAGAGAGAGAGAGAGAGAGAGAGAGAGAGAGAAAGAGAGAGAGAAUGAGAGAGAAUGAGAGAGAGAAUACCCGAGGGCCACCCUGAUGCCCAGGAAGAGUGAGGGCAGCCCCCUGUGUGGUGGAAGAGGCUGGGCAGCUAGCUACUGGGGACCUUGUGCCUCUUGCGGUCGCACUAGUGUGGAAUUCUCGGGUGUCAAGG
B7: ENSMUSG00000058297.266|Spock2 (ssRNA)
RNA: GGGAGUUCUACAGUCCGACGAUCGCUUCGAUAUCCGCAUGCUAUUUCCUUGAUAUAUUUGAUGAAGAAUUCCUUACCUGGGCCUCUGAUACCCUUUGGUACGCGUACGUGUGUGUGGCGCGUAUACGUGUGUGUGUGUGUGUGUGUGUGUGUGUGUGUGUGUGUGUGUGAGAGAGAGAGAGAGAGAGAGAGAGAGAGAGAGAGAGAAAGAGAGAGAGAAUGAGAGAGAAUGAGAGAGAGAAUACCCGAGGGCCACCCUGAUGCCCAGGAAGAGUGAGGGCAGCCCCCUGUGUGGUGGAAGAGGCUCUUGCGGUCGCACUAGUGUGGAAUUCUCGGGUGUCAAGG
B8: ENSMUSG00000058297.267|Spock2 (ssRNA)
RNA: GGGAGUUCUACAGUCCGACGAUCGCUUCGAUAUCCGCAUGCUAUGAUAUAUUUGAUGAAGAAUUCCUUACCUGGGCCUCUGAUACCCUUUGGUACGCGUACGUGUGUGUGGCGCGUAUACGUGUGUGUGUGUGUGUGUGUGUGUGUGUGUGUGUGUGUGUGUGAGAGAGAGAGAGAGAGAGAGAGAGAGAGAGAGAGAGAAAGAGAGAGAGAAUGAGAGAGAAUGAGAGAGAGAAUACCCGAGGGCCACCCUGAUGCCCAGGAAGAGUGAGGGCAGCCCCCUGUGUGGUGGAAGAGGCUGGGCCUCUUGCGGUCGCACUAGUGUGGAAUUCUCGGGUGUCAAGG
B9: ENSMUSG00000031028.129|Tub (ssRNA)
RNA: GGGAGUUCUACAGUCCGACGAUCGCUUCGAUAUCCGCAUGCUACCAAAUAUCUGAGUGGAUGGGGAUGAUAGGAGUCAUCCAGUAGACUCCCUACAUCAGGGCUCUCAGCAGCCCCAGCACAACACCUAUGACACACACACAGGAUCUAGGUCACCAUUCAAGUAAUGGUAUGCUUCAGGAAGAAUGUCCUCUCUGGGAAGACUCAGCUCCCAUUAUUGCCAGCAUGCCAUGAUCAGUGAGGGCUGUGUGCCAUGCUUAGGGGGAUGGCGCAGGGUGAGGGGAGCAGAGGAUAUUUUAGGGCCCUCUUGCGGUCGCACUAGUGUGGAAUUCUCGGGUGUCAAGG

The target in this assay is TDP-43 (Homo sapiens, UniProt Q13148 1-414). Kind of assay: RNA Bind-n-Seq with designed 260-mer pool; 25 mM Tris-HCl, 150 mM KCl, 3 mM MgCl2, BSA (printed 500 mg/mL), 20 units/mL SUPERase IN; pH not stated; 500 nM RNA pool, 1 h, 4 C; TDP-43 5, 50, 500 nM; high values mean tight binding. The note with it: protein: recombinant; tags: SBP (GST cleaved off with PreScission; pGEX-GST-SBP). Put shortly: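 For each oligo, R gives binding as its mapped-read-normalized abundance after pulldown divided by its abundance in input. Bead-captured SBP-tagged TDP-43 (5, 50 or 500 nM) was incubated with 500 nM of an in vitro-transcribed 260-nt 3′ UTR oligo pool for 1 h at 4 °C in 25 mM Tris-HCl, 150 mM KCl, 3 mM MgCl2, BSA and SUPERase IN on streptavidin beads. Washed, biotin-eluted RNA was reverse transcribed, PCR-amplified and sequenced.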
Chain of TDP-43 (Q13148 whole entry): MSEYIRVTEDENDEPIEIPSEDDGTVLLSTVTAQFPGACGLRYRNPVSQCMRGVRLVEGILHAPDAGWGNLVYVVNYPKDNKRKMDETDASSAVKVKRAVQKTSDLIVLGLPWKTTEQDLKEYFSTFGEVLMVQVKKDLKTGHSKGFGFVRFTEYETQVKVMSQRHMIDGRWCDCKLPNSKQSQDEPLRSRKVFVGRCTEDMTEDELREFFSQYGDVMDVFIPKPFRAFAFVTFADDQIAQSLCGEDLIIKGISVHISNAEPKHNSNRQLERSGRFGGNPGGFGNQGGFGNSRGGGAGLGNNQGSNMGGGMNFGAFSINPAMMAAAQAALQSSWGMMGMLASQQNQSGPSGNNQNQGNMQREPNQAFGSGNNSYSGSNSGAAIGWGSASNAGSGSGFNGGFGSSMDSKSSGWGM
Turning to B1, the binding signal was 0.372 R (bound/input frequency ratio).

As to B2, the binding signal is 0.271 R (bound/input frequency ratio).

Regarding B3, the binding signal is 0.101 R (bound/input frequency ratio).

B4: the binding signal is 1.64 R (bound/input frequency ratio).

With B5, the binding signal is 2.37 R (bound/input frequency ratio).

On to B6, for which the binding signal was 8.28 R (bound/input frequency ratio).

In the case of B7, the binding signal was 5.83 R (bound/input frequency ratio).

Consider B8, for which the binding signal was 8.95 R (bound/input frequency ratio).

Regarding B9, the binding signal was 0.521 R (bound/input frequency ratio).
